# Compound activity deposited in PubChem by Center for Chemical Genomics, University of Michigan.
# Dicer inh = human Dicer pre-microRNA cleavage inhibition. Q9UPY3. cat-ELCCA pre-miR-21 Dicer processing, chemiluminescence; hits give high values. z-score at 25 µM. 6% of 47,000 active; in the data active = z-score above about 3, passing the limit was not always enough;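 also: higher signal means more uncleaved substrate so more Dicer inhibition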
# Target sequence (Q9UPY3 whole entry, looked up): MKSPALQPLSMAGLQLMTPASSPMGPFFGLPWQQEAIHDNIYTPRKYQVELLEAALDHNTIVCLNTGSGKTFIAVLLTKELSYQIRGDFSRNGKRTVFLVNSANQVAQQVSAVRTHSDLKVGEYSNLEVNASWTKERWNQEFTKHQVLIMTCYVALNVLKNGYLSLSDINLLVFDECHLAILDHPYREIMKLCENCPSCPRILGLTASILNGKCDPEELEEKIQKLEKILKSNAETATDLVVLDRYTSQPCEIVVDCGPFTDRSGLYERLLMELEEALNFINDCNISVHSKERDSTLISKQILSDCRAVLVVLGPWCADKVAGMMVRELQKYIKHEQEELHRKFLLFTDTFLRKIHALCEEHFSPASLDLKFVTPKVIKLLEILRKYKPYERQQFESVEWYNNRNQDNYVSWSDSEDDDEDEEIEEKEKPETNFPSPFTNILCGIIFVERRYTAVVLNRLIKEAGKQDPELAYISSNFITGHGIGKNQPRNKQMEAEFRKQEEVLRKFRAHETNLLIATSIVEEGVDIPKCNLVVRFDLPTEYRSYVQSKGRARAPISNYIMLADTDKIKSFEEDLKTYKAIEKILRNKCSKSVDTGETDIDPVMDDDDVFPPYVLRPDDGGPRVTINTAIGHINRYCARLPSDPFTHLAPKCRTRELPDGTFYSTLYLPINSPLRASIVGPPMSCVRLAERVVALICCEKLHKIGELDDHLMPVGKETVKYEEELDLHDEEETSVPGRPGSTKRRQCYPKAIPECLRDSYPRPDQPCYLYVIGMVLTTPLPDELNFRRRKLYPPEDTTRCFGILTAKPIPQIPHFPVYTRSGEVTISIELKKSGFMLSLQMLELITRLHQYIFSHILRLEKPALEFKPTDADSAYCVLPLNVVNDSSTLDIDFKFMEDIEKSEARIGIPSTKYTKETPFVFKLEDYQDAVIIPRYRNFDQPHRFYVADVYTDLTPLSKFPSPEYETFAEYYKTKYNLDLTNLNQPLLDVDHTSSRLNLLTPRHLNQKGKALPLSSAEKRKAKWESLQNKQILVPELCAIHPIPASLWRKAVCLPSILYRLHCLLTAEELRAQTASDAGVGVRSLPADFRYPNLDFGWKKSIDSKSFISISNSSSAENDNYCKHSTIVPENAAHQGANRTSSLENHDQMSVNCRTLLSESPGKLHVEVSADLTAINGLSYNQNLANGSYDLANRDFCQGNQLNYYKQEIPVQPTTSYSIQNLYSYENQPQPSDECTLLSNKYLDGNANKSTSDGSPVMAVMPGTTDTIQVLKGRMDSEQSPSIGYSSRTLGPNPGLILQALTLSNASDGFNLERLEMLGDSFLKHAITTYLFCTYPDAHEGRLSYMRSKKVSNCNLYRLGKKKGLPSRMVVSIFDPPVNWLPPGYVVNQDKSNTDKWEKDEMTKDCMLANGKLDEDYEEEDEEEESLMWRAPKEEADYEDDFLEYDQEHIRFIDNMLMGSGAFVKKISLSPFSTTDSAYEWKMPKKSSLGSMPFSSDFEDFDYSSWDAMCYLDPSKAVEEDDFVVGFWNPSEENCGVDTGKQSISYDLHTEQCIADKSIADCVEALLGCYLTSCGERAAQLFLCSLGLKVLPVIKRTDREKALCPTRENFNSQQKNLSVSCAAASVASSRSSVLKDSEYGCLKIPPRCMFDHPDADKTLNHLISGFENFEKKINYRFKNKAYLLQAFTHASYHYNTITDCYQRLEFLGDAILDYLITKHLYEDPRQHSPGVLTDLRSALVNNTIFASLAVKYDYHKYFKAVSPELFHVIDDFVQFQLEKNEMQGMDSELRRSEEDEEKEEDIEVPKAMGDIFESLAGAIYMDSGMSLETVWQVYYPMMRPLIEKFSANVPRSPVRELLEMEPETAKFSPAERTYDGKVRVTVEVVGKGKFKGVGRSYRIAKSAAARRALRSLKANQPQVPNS
# Numbers stand for hits; . = inactive. The entries come from a sample that favours hits as a whole.
SMILES,Dicer inh
Cc1ccccc1CSc1ncn[nH]1,.
Cc1ccc(C)n1-c1ncccc1OCc1nnc(-c2ccc3ccccc3c2)o1,.
Cc1ccc(/C=C(\C#N)S(=O)(=O)c2c(N)oc(C)c2C)cc1,.
NC(=O)C1CCN(C(=O)CSc2ncccn2)CC1,3.6
CN(C)c1ccc(/C=C/c2nc(-c3ccccc3O)n[nH]2)cc1,.
Cc1ccc(S(=O)(=O)c2ncsc2SCc2ccc(Cl)cc2Cl)cc1,.
Cc1ccc(NC2=NC(c3ccccc3)n3c(nc(C)cc3=O)N2)c(C)c1 (configuration not stated),.
CC1(C)CC(=O)C2=C(C1)N=C1c3ccccc3C(=O)C1C2c1cccc(Cl)c1 (configuration not stated),.
CCOC(=O)c1ccc2[nH]cc(C(=O)OCC)c(=O)c2c1,.
CCOC(=O)c1ccc(N)c(N)c1,3.4
Cc1c(NC(=O)CSc2nnc3c4ccccc4n(C)c3n2)c(=O)n(-c2ccccc2)n1C,3.2
c1ccc(CN2CCN(Cc3c[nH]c4ccccc34)CC2)cc1,6.88
c1ccc(-c2ccc(-c3nc(-c4cccnc4)no3)cc2)cc1,3.16
CC1c2ccsc2CCN1C(=O)c1csc([N+](=O)[O-])c1 (configuration not stated),.
O=C(O)[C@@H]1CSC(c2c(Cl)cccc2Cl)N1 (some centres not stated),.
CC(C)c1ccc(/C=N/NC(=O)N/N=C/c2ccc(C(C)C)cc2)cc1,.
Cc1ccc(S(=O)(=O)NC2=NCN(Cc3ccccc3)CN2)cc1,4.6
Cc1ccc(C(=O)/C=C/S/C=C/C(=O)c2ccc(C)cc2)cc1,.
Cc1ccc2nc(CCCC(=O)O)[nH]c2c1,3.6
O=C(CC1(O)C(=O)Nc2ccccc21)CC1(O)C(=O)Nc2ccccc21 (configuration not stated),.
COc1ccc(-c2csnn2)cc1S(=O)(=O)Nc1ccccc1,.
CNc1cc(C(F)(F)F)c(C(=O)Nc2ccc(Cl)cc2Cl)cn1,.
Cn1cnc(S(=O)(=O)Nc2ccccc2SCc2c(F)cccc2Cl)c1,.
CCCCc1n(CC(=O)c2ccccc2)c2ccccc2[n+]1C,.
O=C(ON=C1CC2CCCC(C1)N2Cc1ccccc1)c1ccc(F)cc1,3.12
SMILES,Dicer inh
CN(C)c1ccc(O)c2c1CC1CC3[C@@H](N(C)C)C(=O)C(C(N)=O)=C(O)[C@]3(O)C(=O)C1=C2O (some centres not stated),6.1
COC(=O)c1sc(C(C)(C)C)cc1N,.
Fc1ccc(NCn2nnc3cc(Cl)ccc32)cc1,.
O=C1OC(c2cccnc2Oc2ccc(Cl)cc2)=N/C1=C\c1ccc(Cl)cc1,.
COc1ccc(C2Oc3c(OC)cccc3C3CC(c4ccccc4O)=NN32)c(OC)c1 (configuration not stated),.
Cc1ccc(S(=O)(=O)Nc2ccc([N+](=O)[O-])cc2NS(=O)(=O)c2ccc(C)cc2)cc1,.
COc1c(Cl)cc(Cl)c(OC)c1C(=O)NC(=O)Nc1c(Cl)cc(Cl)cc1Cl,3.2
N[C@@H](CCCC(=O)O)C(=O)O,.
CCOC(=O)c1cc(CC)sc1NC(=S)Nc1ccccc1F,.
CCOc1ccccc1C1C(C#N)=C(N)Oc2n[nH]c(-c3ccc4c(c3)OCO4)c21 (configuration not stated),.
CNC(=O)N(C1=NCC(C)(C)S1)c1ccccc1,.
O=C1CS/C(=N/N=C/c2ccn[nH]2)N1,.
CCSc1nc(N2CCCC2)c2c(c1C#N)CC(C)(C)OC2,.
Cn1c(-c2ccc(-c3nc4ccccc4[nH]3)cc2)nc2cc(N)ccc21,4.67
O=c1c(Cl)c(Oc2cccc(C(F)(F)F)c2)cnn1-c1ccccc1,.
CN1c2ccsc2-c2nc(SCc3ccc(Cl)cc3)ncc2S1(=O)=O,.
c1cc2c3c(cccc3c1)-c1nc3ccccc3nc1-2,.
CCCCCOC(=O)C1=C(C)NC2=C(C(=O)CCC2)C1c1ccc(OCC)c(OC)c1 (configuration not stated),4.2
CCOC(=O)c1ccc(N2C(=O)C3C4C=CC(CO)(O4)C3C2=O)cc1 (configuration not stated),.
O=C(Nc1nnc(-c2ccc3c(c2)OCO3)s1)C1CCCCC1,.
Cc1ccc(-c2nc(-c3cccnc3)no2)cc1C,.
Cc1cccc(N2C(=O)C3C4C=CC(C4)C3C2=O)n1 (configuration not stated),.
CSc1ccc(C2c3c(oc4cc(C)c(C)cc4c3=O)C(=O)N2CCCN2CCOCC2)cc1 (configuration not stated),.
Cc1cc(C)c(CSCCNC(=O)NC(C)(C)C)c(C)c1,.
N#Cc1c(C2CCCCC2)nc(Sc2ccc(C(F)(F)F)cc2[N+](=O)[O-])[nH]c1=O,.
SMILES,Dicer inh
CCN(CC)CC(=O)Nc1cc(C)nn1-c1ccccc1,.
COc1cccc(C(=O)CC2(O)C(=O)N(CCc3ccccc3)c3ccc(Br)cc32)c1 (configuration not stated),.
CCOC(=O)/C(N=Nc1ccc(F)cc1F)=C(\C)O,.
O=S(=O)(c1ccccc1)N(Cc1ccccc1)c1ncc(C(F)(F)F)cc1Cl,.
Cc1ccc2nc(NC3=NCN(Cc4ccc5c(c4)OCO5)CN3)nc(C)c2c1,.
Cc1[nH]c2ccccc2c1C(=O)CN1CCN(Cc2ccc3c(c2)OCO3)CC1,3.3
COc1ccc(C(=O)/C=C/S/C=C/C(=O)c2ccc(OC)cc2)cc1,.
CCOC(=O)c1ccc2c(c1)n(CCO)c(C)[n+]2CCO,.
CCn1c2ccccc2c2nc3cc4ccccc4cc3nc21,.
COc1cccc(C2C(C(=O)OCC3CCCO3)=C(C)NC3=C2C(=O)CC(C)(C)C3)c1OC (configuration not stated),5.4
O=S(=O)(Nc1ccc2c(c1)OCCO2)c1cc(S(=O)(=O)c2ccccc2)cs1,.
CC1CCCCN1C(=O)C1c2ccccc2Oc2ccccc21 (configuration not stated),.
Cc1cc(C)cc(OCc2nc(-c3cc(C)nc4ccccc34)no2)c1,.
COc1ccccc1NC(=O)Nc1sccc1-c1nc2ccccc2s1,.
CCc1ccc(N2C(=O)C3NN=C(C(=O)OCc4ccccc4)C3C2=O)cc1 (configuration not stated),.
COc1ccc(CN2CCN(Cc3ccc4c(c3)OCO4)CC2)cc1OCc1ccccc1,.
COc1cc(CN2CCN(Cc3ccco3)CC2)cc(OC)c1,.
Cc1ccc(OCc2nc(-c3ccncc3)no2)cc1C,.
CC12CC3CC(C)(C1)CC(C(=O)NN)(C3)C2,.
CN1CCc2c(sc3[nH]c(=S)n(-c4ccccc4)c(=O)c23)C1,.
O=C1CC(CSc2nnnn2-c2ccccc2)=NN1c1nc2ccccc2[nH]1,.
CC12c3ccccc3C(c3ccccc31)C1C(=O)N(c3nccs3)C(=O)C12 (configuration not stated),.
CCOc1cc(C2Nc3ccc4ccccc4c3C3=C2C(=O)CC(C)(C)C3)ccc1O (configuration not stated),.
CCOC(=O)c1c(C)csc1NC(=O)/C(C#N)=C/c1ccc(O)cc1,.
Cc1ccc2nc(-c3cccc(S(=O)(=O)N4CCOCC4)c3)cn2c1,.
SMILES,Dicer inh
O=C(CSC(=S)NNc1ccccc1)c1cccc([N+](=O)[O-])c1,.
O=C1CC(N2CCN(c3ccccn3)CC2)C(=O)N1c1ccc(F)cc1 (configuration not stated),.
COc1ccc(C2CC(=O)C3=C(C2)Nc2ccccc2NC3c2ccc3c(c2)OCO3)cc1OC (configuration not stated),.
COCCN1C(=O)C(=O)/C(=C(\O)c2ccc(Cl)cc2)C12C(=O)N(C)c1ccccc12 (configuration not stated),.
O=C(O)CSCC(=O)NCc1csc2ccccc12,4.3
COc1ccc(C2C(C(=O)OC(C)C)=C(C)N=C3SCCC(=O)N32)cc1OC (configuration not stated),.
